Measured values published in PubChem BioAssay AID1159580 (chemical genetic matrix, 2015).
Hit rate of the full screen: of about 5,500 compounds, about 2,000 (36%) were called active. Not shown: some 18% with an inconclusive outcome. Some of the results follow. Values without a mark were called inactive. Rule as the data show it: active = normalized growth mostly below about 0.91 (no sharp cut-off); inconclusive = no clear call, values can overlap the other calls; inactive = mostly above about 0.92.

Assay: chemical genetic growth profiling, strain panel (AID 1159580);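 also: tested at 20 µM; growth read once vehicle control cultures reached saturation at 30 °C; 1 = growth at the plate median or of vehicle wells; lower values mean less growth of the strain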
Conditions: S. cerevisiae deletion strains, growth OD
[1] = locus YAL040C, strain CLN3, active compounds read low
[2] = locus YER002W, strain NOP16, active compounds read low
[3] = locus YMR307W, strain GAS1, active compounds read low
[4] = locus YNL175C, strain NOP13, active compounds read low
[5] = locus YNL197C, strain WHI3, active compounds read low
[6] = locus YNL224C, strain SQS1, active compounds read low
[7] = locus YOR083W, strain WHI5 (second series), active compounds read low
[8] = locus YCL061C, strain MRC1 (second series), active compounds read low
[9] = locus YDR150W, strain NUM1, active compounds read low
[10] = locus YDR363W, strain ESC2, active compounds read low
[11] = locus YJR075W, strain HOC1, active compounds read low
[12] = locus YPL241C, strain CIN2, active compounds read low

SMILES | normalized growth [1] | normalized growth [2] | normalized growth (locus YMR263W, strain SAP30, active compounds read low) | normalized growth [3] | normalized growth (locus YNL128W, strain TEP1, active compounds read low) | normalized growth [4] | normalized growth [5] | normalized growth [6] | normalized growth [7] | normalized growth (locus YPL055C, strain LGE1, active compounds read low) | normalized growth [8] | normalized growth [9] | normalized growth [10] | normalized growth (locus YGR078C, strain PAC10, active compounds read low) | normalized growth [11] | normalized growth (locus YNL153C, strain GIM3, active compounds read low) | normalized growth [12] | normalized growth (locus YAL013W, strain DEP1, active compounds read low) | normalized growth (locus YNL322C, strain KRE1, active compounds read low)
NC[C@@H]1O[C@H](C23CC4CC(CC(C4)C2)C3)Cc2c1ccc(O)c2O | 0.954 | 0.998 | 1 | 0.414 (active) | 0.995 | 1.03 | 1.03 | 1.09 | 1.01 | 0.599 (active) | – | – | – | – | – | – | – | – | –
COc1cc2c(cc1O)CC[C@@H]1[C@@H]2CC[C@]2(C)[C@@H](O)CC[C@@H]12 | 1.02 | 0.994 | – | – | – | 1.01 | 1.03 | 1.03 | 0.982 | – | 1 | 0.964 | 1.02 | 1 | 1.03 | 0.936 | 0.996 | – | –
COc1ccc2c(c1)CCC1C2CC[C@@]2(C)C1CC[C@@H]2NCCCCCCN1C(=O)C=CC1=O (stereo partly specified) | 0.444 (active) | 0.843 (active) | – | 0.93 | – | – | 1.07 | 0.256 (active) | 1.02 | – | 0.998 | 0.976 | 0.988 | – | 0.997 | – | 0.993 | 0.989 | 0.984
